Source: PubChem BioAssay
Values without a mark were called inactive. The source made the active and inactive calls. Rule as the data show it, unless noted: active = inhibition above about 36%; inactive = the rest.

Legend:
[1] = test system: transactivating tegument protein VP16 (Human herpesvirus 1); test: compounds suppressing VP16-driven luciferase signal – cell-based, luminescence, single concentration, counter-screen for SRC2 inhibitor project (AID 652007); conditions: cell-based VP16 transactivation luciferase reporter, at 8.9 µM, active compounds read high
[2] = target: Nuclear receptor coactivator 2 (Homo sapiens) (UniProt Q15596); test: inhibition of GAL4-SRC2 driven luciferase expression – cell-based, luminescence, HEK293, triplicate, confirmation (AID 652008;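 active = mean inhibition above 46.5%, the solvent-only control mean plus 3 SD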;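 also: 0% = DMSO-treated cells and 100% = Gossypol at 36 µM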); conditions: HEK293 GAL4-SRC2 luciferase reporter, at 8.9 µM, active compounds read high
Sequence of Nuclear receptor coactivator 2 (Homo sapiens) (Q15596 whole entry, looked up, the tested form may be a part): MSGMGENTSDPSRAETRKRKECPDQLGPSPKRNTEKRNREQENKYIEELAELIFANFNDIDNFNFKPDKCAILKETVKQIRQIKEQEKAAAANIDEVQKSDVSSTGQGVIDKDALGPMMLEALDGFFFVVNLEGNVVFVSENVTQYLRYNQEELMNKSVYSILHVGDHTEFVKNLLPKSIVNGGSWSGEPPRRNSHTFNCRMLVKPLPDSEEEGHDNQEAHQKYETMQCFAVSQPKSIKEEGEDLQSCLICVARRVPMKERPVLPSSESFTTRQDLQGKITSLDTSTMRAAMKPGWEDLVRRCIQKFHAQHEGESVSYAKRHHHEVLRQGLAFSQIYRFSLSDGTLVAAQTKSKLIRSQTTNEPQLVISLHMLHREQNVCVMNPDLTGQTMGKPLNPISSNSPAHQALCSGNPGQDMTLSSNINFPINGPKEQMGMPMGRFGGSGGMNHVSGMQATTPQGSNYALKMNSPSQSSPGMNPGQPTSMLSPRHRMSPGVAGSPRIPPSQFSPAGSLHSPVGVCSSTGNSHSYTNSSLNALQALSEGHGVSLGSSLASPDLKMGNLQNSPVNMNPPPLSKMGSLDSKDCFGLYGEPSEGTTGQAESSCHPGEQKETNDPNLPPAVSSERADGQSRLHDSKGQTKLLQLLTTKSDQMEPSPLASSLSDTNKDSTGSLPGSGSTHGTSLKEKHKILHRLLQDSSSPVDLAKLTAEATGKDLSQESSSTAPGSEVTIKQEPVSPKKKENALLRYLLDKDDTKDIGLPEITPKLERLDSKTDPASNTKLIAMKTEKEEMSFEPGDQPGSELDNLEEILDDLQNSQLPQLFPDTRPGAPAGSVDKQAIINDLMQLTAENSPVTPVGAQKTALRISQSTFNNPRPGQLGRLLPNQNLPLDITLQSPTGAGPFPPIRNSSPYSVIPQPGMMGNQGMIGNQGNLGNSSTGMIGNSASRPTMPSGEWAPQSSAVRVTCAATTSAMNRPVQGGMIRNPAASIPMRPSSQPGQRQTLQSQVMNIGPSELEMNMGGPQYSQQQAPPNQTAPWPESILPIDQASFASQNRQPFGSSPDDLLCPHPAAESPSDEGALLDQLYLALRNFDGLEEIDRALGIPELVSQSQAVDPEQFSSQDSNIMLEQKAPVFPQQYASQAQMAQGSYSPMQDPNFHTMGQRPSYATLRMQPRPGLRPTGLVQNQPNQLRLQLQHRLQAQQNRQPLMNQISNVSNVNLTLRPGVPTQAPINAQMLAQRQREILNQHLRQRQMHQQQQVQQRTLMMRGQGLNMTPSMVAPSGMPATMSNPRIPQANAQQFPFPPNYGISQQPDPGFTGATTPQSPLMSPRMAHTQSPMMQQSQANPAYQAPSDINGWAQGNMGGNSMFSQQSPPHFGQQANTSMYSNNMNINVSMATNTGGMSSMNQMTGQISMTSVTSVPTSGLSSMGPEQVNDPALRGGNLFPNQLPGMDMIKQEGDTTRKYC

**Q.** Which results are given for COc1ccc(C2C(O)C(c3c[nH]c4ccccc34)=NN2C(=O)CCl)cc1 (centres undefined)?
**A.** inhibition [1]: 72.7% (active); inhibition [2]: 79.9% (active)

**Q.** How did the inhibition [1] turn out when COc1ccccc1NS(=O)(=O)c1ccc(C)c(C(=O)NC2CCN(Cc3ccccc3)CC2)c1 was run?
**A.** 17.2%

**Q.** What about the inhibition [2] of the same molecule?
**A.** 36.4%

**Q.** For CC(C)(C)c1ccc(C(=O)Nc2ccc(NC(=O)C(=O)O)cc2)o1, which inhibition [1] is on record?
**A.** -30%

**Q.** And the inhibition [2]?
**A.** -15.8%

**Q.** For CCOc1ccc(C(=O)CCC(=O)Nc2cccc(S(=O)(=O)N3CCCCC3)c2)cc1, which inhibition [1] is on record?
**A.** 4.55%

**Q.** And the inhibition [2]?
**A.** 44.2%

**Q.** Which inhibition [1] does the source give for CC(=O)OC1CCC2(C)C(CCC3C4CC=C(C(C)=O)C4(C)OC(=O)CC32)C1 (centres undefined) here?
**A.** 20.8%

**Q.** And the inhibition [2]?
**A.** 16.1%

**Q.** Which results are given for Cc1cc(=O)oc2cc(OC(C)C(=O)NCCc3ccc(S(N)(=O)=O)cc3)ccc12 (centres undefined)?
**A.** inhibition [1]: -19.6%; inhibition [2]: -12.7%

**Q.** What does the source list for COc1ccc(NC(=O)C2(C)Cc3c(-c4cccc(NC(C)=O)c4)ccnc3O2)cc1 (centres undefined)?
**A.** inhibition [1]: -10.6%; inhibition [2]: 1.6%

**Q.** O=C(Cc1ccc(Cl)cc1)NCCc1cnc[nH]1 was tested. Which inhibition [1] did it give?
**A.** -16.2%

**Q.** And the inhibition [2]?
**A.** -12.5%

**Q.** Which inhibition [1] does the source give for CCn1nc(C)cc1-c1nnc(Sc2ncc([N+](=O)[O-])s2)n1C here?
**A.** 85.2% (active)

**Q.** And the inhibition [2]?
**A.** 93.9% (active)

**Q.** Which inhibition [1] does the source give for COc1ccc(CN2C[C@H](Cc3ccccc3)[C@@H](CC(=O)Nc3ccccc3)C2=O)cc1 here?
**A.** -10.9%

**Q.** What about the inhibition [2] of the same molecule?
**A.** 1.81%

**Q.** What does the source list for COC(=O)c1cc(C(=O)OC)cc(S(=O)(=O)Nc2ccc(Cl)c(N)c2)c1?
**A.** inhibition [1]: -6.46%; inhibition [2]: -14.7%

**Q.** What does the source list for COC(=O)[C@]12C[C@H](CC(=O)N3CCCCC3)C(=O)N(Cc3ccco3)C1=C[C@H](C(C)C)O[C@@H]2C1CC1?
**A.** inhibition [1]: -5.52%; inhibition [2]: -14.3%

**Q.** With CC(=NCc1ccco1)c1c(C)[nH]n(-c2nc3ccccc3s2)c1=O as the molecule, how does the inhibition [1] read?
**A.** -24%

**Q.** And the inhibition [2]?
**A.** 14.3%

**Q.** Which inhibition [1] does the source give for O=[N+]([O-])c1ccc(Sc2nccn2Cc2ccccc2)c([N+](=O)[O-])c1 here?
**A.** 4.42%

**Q.** What about the inhibition [2] of the same molecule?
**A.** 32.1%

**Q.** What does the source list for COC(=O)COc1ccc(-c2nccc(-c3ccccn3)n2)cc1?
**A.** inhibition [1]: 16.9%; inhibition [2]: 73.4% (active)

**Q.** How did the inhibition [1] turn out when CCC(C)[C@H](NC(=O)N1CCn2c1nc1ccccc12)C(=O)NCc1ccc(OC)cc1 (some centres undefined) was run?
**A.** -13%

**Q.** What about the inhibition [2] of the same molecule?
**A.** 8.36%

**Q.** How did the inhibition [1] turn out when CN(C)c1ccc(/C=C2\SC(=O)N(CCc3nnc(N)s3)C2=O)cc1 was run?
**A.** -23.4%

**Q.** And the inhibition [2]?
**A.** 27.1%

**Q.** Which inhibition [1] does the source give for CCCCn1c(CCC)nc([N+](=O)[O-])c1Sc1ccc(Cl)cn1 here?
**A.** 13.2%

**Q.** What about the inhibition [2] of the same molecule?
**A.** 20.7%

**Q.** Which results are given for CC(=O)CC[C@@H]1CC[C@]2(CCCN(S(C)(=O)=O)C2)O1?
**A.** inhibition [1]: -18.6%; inhibition [2]: -4.54%

**Q.** Which inhibition [1] does the source give for CC(NC(=O)CCc1nnc(-c2ccc(-c3ccccc3)cc2)o1)c1nccs1 (centres undefined) here?
**A.** 17%

**Q.** And the inhibition [2]?
**A.** 58.5% (active)

**Q.** What does the source list for Nc1ccc(Oc2ccc3c(c2)C(=O)N(CC2CCCO2)C3=O)cc1 (centres undefined)?
**A.** inhibition [1]: -45.6%; inhibition [2]: 52.8% (active)

**Q.** Which results are given for CN(c1ccccc1)S(=O)(=O)c1ccc(C(=O)NCc2ccccc2CN2CCCC2)cc1?
**A.** inhibition [1]: -19.8%; inhibition [2]: -25.8%

**Q.** Which results are given for O=C(NCc1cccnc1)c1cc(Sc2ccc(F)cc2F)nc2ccccc12?
**A.** inhibition [1]: 3%; inhibition [2]: 16.4%

**Q.** What does the source list for O=C(Nc1ccc(NC(=O)c2ccco2)cc1)c1ccc2c(c1)OCCO2?
**A.** inhibition [1]: -30.2%; inhibition [2]: 12.1%

**Q.** With COC(=O)c1ccc(/C=C2/SC(=S)N(CCCC(=O)Nc3ccc(O)cc3)C2=O)cc1 as the molecule, how does the inhibition [1] read?
**A.** 15.8%

**Q.** And the inhibition [2]?
**A.** 7.74%

**Q.** CCOC(=O)c1ccc(-c2ccc(N3C(c4ccsc4)=Cc4ccc(F)cc4C3c3c[nH]c4ccc(C#N)cc34)cc2)cc1F (centres undefined) was tested. Which inhibition [1] did it give?
**A.** -3.42%

**Q.** What about the inhibition [2] of the same molecule?
**A.** 33.6%

**Q.** Which inhibition [1] does the source give for COc1ccc(CCNc2nnc(Sc3nnnn3-c3ccccc3)s2)cc1OC here?
**A.** 5.42%

**Q.** What about the inhibition [2] of the same molecule?
**A.** 20.1%

**Q.** For Cc1cc(C)cc(C(=O)NC(=S)Nc2ccc(-c3cc4ccccc4oc3=O)cc2)c1, which inhibition [1] is on record?
**A.** -8.51%

**Q.** What about the inhibition [2] of the same molecule?
**A.** 46.7% (active)

**Q.** What does the source list for CCOC(=O)c1c(C)[nH]c(C(=O)Nc2ccc(NC(C)=O)cc2)c1C?
**A.** inhibition [1]: 6.79%; inhibition [2]: 8.17%

**Q.** What does the source list for CCOc1ccc(-c2c(C(=O)N/N=C/c3cccc(Br)c3)nnn2-c2nonc2N)cc1?
**A.** inhibition [1]: -5.94%; inhibition [2]: -23.4%

**Q.** Which inhibition [1] does the source give for O=C(O)Cc1nn(Cc2ccc(Cl)cc2)c(=O)c2ccccc12 here?
**A.** -13.4%

**Q.** What about the inhibition [2] of the same molecule?
**A.** -30.9%

**Q.** With COc1cccc(C(NC(C)=O)c2nc(-c3cccc(C#N)c3)cs2)c1 (centres undefined) as the molecule, how does the inhibition [1] read?
**A.** -10.7%

**Q.** What about the inhibition [2] of the same molecule?
**A.** -26.2%

**Q.** How did the inhibition [1] turn out when CCN(CC)S(=O)(=O)c1ccc(NC2c3ccccc3C(=O)N2Cc2ccco2)cc1 (centres undefined) was run?
**A.** -12.8%

**Q.** What about the inhibition [2] of the same molecule?
**A.** -30.1%

**Q.** For CC(C)(CO)CNC(=O)CCc1nnc(-c2ccc(-c3ccccc3)cc2)o1, which inhibition [1] is on record?
**A.** 0.83%

**Q.** And the inhibition [2]?
**A.** -13.5%

**Q.** With CN(Cc1cc(Cl)cc(Cl)c1)CC(C(=O)c1ccccc1)c1ccccc1 (centres undefined) as the molecule, how does the inhibition [1] read?
**A.** 25%

**Q.** And the inhibition [2]?
**A.** 47.9% (active)

**Q.** O=c1c(Br)ccc(Br)cc1Br was tested. Which inhibition [1] did it give?
**A.** 97.7% (active)

**Q.** And the inhibition [2]?
**A.** 99.4% (active)

**Q.** CN1CCN(S(=O)(=O)c2cccc(C(=O)Nc3ccc(Br)cc3Br)c2)CC1 was tested. Which inhibition [1] did it give?
**A.** 12.2%

**Q.** And the inhibition [2]?
**A.** 12.1%
